For 16 molecules, residual activity results are on record in ChEMBL document CHEMBL2218924, “A broad activity screen in support of a chemogenomic map for kinase signalling research and drug discovery” (Biochem J, 2013).

SMILES strings stand for the structures.

The first experiment deals with T1, Serine/threonine-protein kinase NLK (Homo sapiens) (UniProt Q9UBE8).
T1 sequence (whole entry): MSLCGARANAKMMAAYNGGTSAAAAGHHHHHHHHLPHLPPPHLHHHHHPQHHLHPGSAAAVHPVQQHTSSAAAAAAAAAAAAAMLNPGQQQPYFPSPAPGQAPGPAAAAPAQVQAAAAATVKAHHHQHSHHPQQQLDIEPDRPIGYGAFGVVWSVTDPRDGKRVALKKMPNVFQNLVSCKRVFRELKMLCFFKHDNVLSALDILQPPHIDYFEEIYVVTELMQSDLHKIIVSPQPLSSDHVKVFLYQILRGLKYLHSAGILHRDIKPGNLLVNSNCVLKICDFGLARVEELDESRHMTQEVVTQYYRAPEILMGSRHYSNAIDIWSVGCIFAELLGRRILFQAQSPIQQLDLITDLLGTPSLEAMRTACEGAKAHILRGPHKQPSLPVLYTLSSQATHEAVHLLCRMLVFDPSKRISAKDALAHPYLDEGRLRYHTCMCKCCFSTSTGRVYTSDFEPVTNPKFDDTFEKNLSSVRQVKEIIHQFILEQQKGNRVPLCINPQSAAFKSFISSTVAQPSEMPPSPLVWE
To be noted: at 1 µM.
In the case of `c1cc(-c2cnn3cc(-c4ccc(OCCN5CCCCC5)cc4)cnc23)ccn1`, the residual activity worked out at 86%.
Same read-out and setting: for `O=c1[nH]c2ccccc2n1C1CCN(Cc2ccc(-c3nc4cc5[nH]cnc5cc4nc3-c3ccccc3)cc2)CC1` the value was 105%; for `O=C1Nc2ccc3ncsc3c2/C1=C/c1c[nH]cn1`, 29%; for `COc1cc(OC)c(/C=C2\C(=O)Nc3ccccc32)c(OC)c1`, 92%.
Still for that read-out and setting: for `CC(C)[C@H](CO)Nc1nc(Nc2cccc(Cl)c2)c2ncn(C(C)C)c2n1` the value was 100%.
For the molecule `COC(=O)[C@@]1(O)C[C@H]2O[C@]1(C)n1c3ccccc3c3c4c(c5c6ccccc6n2c5c31)C(=O)NC4`, the residual activity amounted to 42%.
Same read-out and setting: for `COc1cc2ncnc(Nc3ccc(OCc4ccccc4)cc3)c2cc1OC` the value was 111%.
The same measure, in the same setting: with `C[S+]([O-])c1ccc(-c2nc(-c3ccc(F)cc3)c(-c3ccncc3)[nH]2)cc1` (stereo not drawn) the figure was 62%; with `O=[N+]([O-])/C=C/c1ccc2c(c1)OCO2`, 107%.
On the same count and under the same terms, with `CCn1cnc2c(Nc3cccc(Cl)c3)nc(N[C@@H]3CCCC[C@@H]3N)nc21` the figure was 80%; with `O=C1c2ccccc2-c2nc3nnnn3nc21`, 112%; with `COc1ccc2c(c[n+](C)c3c4cc5c(cc4ccc23)OCO5)c1OC`, 92%.
On to `COc1ccc2c(c1)/C(=C/c1cnc[nH]1)C(=O)N2`, for which the residual activity is 70%.

A further experiment addresses T1, Serine/threonine-protein kinase NLK (Homo sapiens). To be noted: at 10 µM.
`c1cc(-c2cnn3cc(-c4ccc(OCCN5CCCCC5)cc4)cnc23)ccn1`: the residual activity came out at 34%.
The same measure, in the same setting: for `O=c1[nH]c2ccccc2n1C1CCN(Cc2ccc(-c3nc4cc5[nH]cnc5cc4nc3-c3ccccc3)cc2)CC1` the value was 84%; for `O=C1Nc2ccc3ncsc3c2/C1=C/c1c[nH]cn1`, 5%; for `COc1cc(OC)c(/C=C2\C(=O)Nc3ccccc32)c(OC)c1`, 86%.
For the molecule `CC(C)[C@H](CO)Nc1nc(Nc2cccc(Cl)c2)c2ncn(C(C)C)c2n1`, the residual activity was 81%.
The same measure, in the same setting: for `COC(=O)[C@@]1(O)C[C@H]2O[C@]1(C)n1c3ccccc3c3c4c(c5c6ccccc6n2c5c31)C(=O)NC4` the value was 10%; for `COc1cc2ncnc(Nc3ccc(OCc4ccccc4)cc3)c2cc1OC`, 90%.
Same read-out and setting: for `C[S+]([O-])c1ccc(-c2nc(-c3ccc(F)cc3)c(-c3ccncc3)[nH]2)cc1` (stereo not drawn) the value was 24%.
On the same count and under the same terms, for `CC(C)(C)c1cc(C=C(C#N)C#N)cc(Br)c1O` the value was 53%; for `O=[N+]([O-])/C=C/c1ccc2c(c1)OCO2`, 95%.
On to `CCn1cnc2c(Nc3cccc(Cl)c3)nc(N[C@@H]3CCCC[C@@H]3N)nc21`, for which the residual activity turned out to be 34%.
On the same count and under the same terms, with `COc1ccc2c(c[n+](C)c3c4cc5c(cc4ccc23)OCO5)c1OC` the figure was 76%; with `COc1ccc2c(c1)/C(=C/c1cnc[nH]1)C(=O)N2`, 19%.

Another experiment deals with Serine/threonine-protein kinase PAK 2 (Homo sapiens) (UniProt Q13177). To be noted: at 1 µM.
Serine/threonine-protein kinase PAK 2 (Homo sapiens), sequence (Q13177 whole entry): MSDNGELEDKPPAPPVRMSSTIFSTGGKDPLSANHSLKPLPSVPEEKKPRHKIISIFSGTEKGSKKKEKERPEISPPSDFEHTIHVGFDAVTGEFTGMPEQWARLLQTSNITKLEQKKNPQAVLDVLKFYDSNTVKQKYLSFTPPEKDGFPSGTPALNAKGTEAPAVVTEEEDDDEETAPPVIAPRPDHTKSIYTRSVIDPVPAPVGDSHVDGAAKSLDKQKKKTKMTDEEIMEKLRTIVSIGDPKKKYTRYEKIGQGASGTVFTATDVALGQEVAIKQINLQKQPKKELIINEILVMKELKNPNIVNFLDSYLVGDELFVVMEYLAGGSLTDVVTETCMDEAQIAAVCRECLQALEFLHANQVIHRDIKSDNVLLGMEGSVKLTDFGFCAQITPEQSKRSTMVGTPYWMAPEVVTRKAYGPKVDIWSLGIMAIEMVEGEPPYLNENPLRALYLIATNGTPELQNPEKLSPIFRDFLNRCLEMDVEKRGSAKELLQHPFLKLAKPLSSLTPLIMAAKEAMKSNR
For `c1cc(-c2cnn3cc(-c4ccc(OCCN5CCCCC5)cc4)cnc23)ccn1`, the residual activity worked out at 118%.
With `N/C(=N\[N+](=O)[O-])N/N=C\c1ccc(-c2cccc([N+](=O)[O-])c2)o1`, the residual activity worked out at 98%.
For the molecule `O=c1[nH]c2ccccc2n1C1CCN(Cc2ccc(-c3nc4cc5[nH]cnc5cc4nc3-c3ccccc3)cc2)CC1`, the residual activity is 103%.
With `O=C1Nc2ccc3ncsc3c2/C1=C/c1c[nH]cn1`, the residual activity was found to be 96%.
On the same count and under the same terms, for `COc1cc(OC)c(/C=C2\C(=O)Nc3ccccc32)c(OC)c1` the value was 97%; for `CC(C)[C@H](CO)Nc1nc(Nc2cccc(Cl)c2)c2ncn(C(C)C)c2n1`, 99%.
On the same count and under the same terms, for `CCc1nc(-c2ccc(OC)cc2)[nH]c1-c1ccncc1` the value was 107%; for `COC(=O)[C@@]1(O)C[C@H]2O[C@]1(C)n1c3ccccc3c3c4c(c5c6ccccc6n2c5c31)C(=O)NC4`, 19%.
The same measure, in the same setting: with `COc1cc2ncnc(Nc3ccc(OCc4ccccc4)cc3)c2cc1OC` the figure was 113%; with `C[S+]([O-])c1ccc(-c2nc(-c3ccc(F)cc3)c(-c3ccncc3)[nH]2)cc1` (stereo not drawn), 110%.
On to `CC(C)(C)c1cc(C=C(C#N)C#N)cc(Br)c1O`, for which the residual activity was found to be 125%.
Same read-out and setting: for `O=[N+]([O-])/C=C/c1ccc2c(c1)OCO2` the value was 111%; for `O=C1c2ccccc2-c2nc3nnnn3nc21`, 101%.

Another experiment shares this target. The following applies: at 10 µM.
As to `c1cc(-c2cnn3cc(-c4ccc(OCCN5CCCCC5)cc4)cnc23)ccn1`, the residual activity was 103%.
On the same count and under the same terms, for `N/C(=N\[N+](=O)[O-])N/N=C\c1ccc(-c2cccc([N+](=O)[O-])c2)o1` the value was 95%.
For the molecule `O=c1[nH]c2ccccc2n1C1CCN(Cc2ccc(-c3nc4cc5[nH]cnc5cc4nc3-c3ccccc3)cc2)CC1`, the residual activity amounted to 85%.
Same read-out and setting: for `O=C1Nc2ccc3ncsc3c2/C1=C/c1c[nH]cn1` the value was 54%; for `CC(C)[C@H](CO)Nc1nc(Nc2cccc(Cl)c2)c2ncn(C(C)C)c2n1`, 79%; for `CCc1nc(-c2ccc(OC)cc2)[nH]c1-c1ccncc1`, 110%.
Take `COC(=O)[C@@]1(O)C[C@H]2O[C@]1(C)n1c3ccccc3c3c4c(c5c6ccccc6n2c5c31)C(=O)NC4`: the residual activity worked out at 2%.
On the same count and under the same terms, for `COc1cc2ncnc(Nc3ccc(OCc4ccccc4)cc3)c2cc1OC` the value was 99%; for `C[S+]([O-])c1ccc(-c2nc(-c3ccc(F)cc3)c(-c3ccncc3)[nH]2)cc1` (stereo not drawn), 100%.
On the same count and under the same terms, for `CC(C)(C)c1cc(C=C(C#N)C#N)cc(Br)c1O` the value was 104%; for `O=[N+]([O-])/C=C/c1ccc2c(c1)OCO2`, 100%.
Same read-out and setting: with `CCn1cnc2c(Nc3cccc(Cl)c3)nc(N[C@@H]3CCCC[C@@H]3N)nc21` the figure was 73%; with `O=C1c2ccccc2-c2nc3nnnn3nc21`, 75%.
With `COc1ccc2c(c[n+](C)c3c4cc5c(cc4ccc23)OCO5)c1OC`, the residual activity is 81%.

In general, residual activity refers to the signal under treatment as a percentage of the control signal.
